Experimental data taken from PubChem BioAssay (EPA / NIEHS).
Results filed as inconclusive are left out. Active and inactive are the calls of the source. Rule for the calls, unless noted: active = hit-call score of the fitted dose curve at least 0.9, where 1 is the maximum; inactive = score below 0.9.

How the values were obtained:
[1] = target: Glucocorticoid receptor (Homo sapiens) (UniProt P04150); test: ATG_GR_TRANS: Attagene TRANS-FACTORIAL HepG2 Assay for human Glucocorticoid Receptor (GR) (AID 2282978; active = hit-call score of the fitted dose curve at least 0.9, where 1 is the maximum;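 note: activators score as hits since higher reporter transcript over DMSO is fitted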); conditions: HepG2 Attagene TRANS GR reporter, mRNA transcription
Summary of the method: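 After 24 h incubation with test chemical, transfected HepG2 cells were lysed for RNA; reporter cDNA was amplified, FAM-labelled, HpaI-digested and sized on a capillary analyser. Signal gain relative to DMSO was scored.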

[2] = target: Oxysterols receptor LXR-alpha (Homo sapiens) (UniProt Q13133); test: ATG_LXRa_TRANS: Attagene TRANS-FACTORIAL HepG2 Assay for human Liver X Receptor alpha (LXRa) (AID 2282980; active = hit-call score of the fitted dose curve at least 0.9, where 1 is the maximum); conditions: HepG2 Attagene TRANS reporter, LXRa transactivation
Summary of the method: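 Transient HepG2 transfectants, 24 h dosing, RT-PCR/CE mRNA reporter quantitation; gain-of-signal vs DMSO.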

[3] = target: Oxysterols receptor LXR-beta (Homo sapiens) (UniProt P55055); test: ATG_LXRb_TRANS: Attagene TRANS-FACTORIAL HepG2 Assay for human Liver X Receptor beta (LXRb) (AID 2282981; active = hit-call score of the fitted dose curve at least 0.9, where 1 is the maximum); conditions: HepG2 Attagene TRANS GAL4-LXRb reporter, mRNA
Summary of the method: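 Cells: HepG2, transiently transfected with GAL4-UAS reporter units plus LXRb-Gal4 fusion. Treatment: 24 h. Detection: reporter mRNA by RT-PCR, 6-FAM labelling, HpaI digestion, capillary electrophoresis.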

[4] = ATG_M_32_TRANS: Attagene TRANS-FACTORIAL HepG2 Assay for M32 Transcription Factor (Internal Marker) (AID 2282984; active = hit-call score of the fitted dose curve at least 0.9, where 1 is the maximum;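 note: transcript level of a background control reporter unit measured by RT-PCR and capillary electrophoresis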); conditions: HepG2 Attagene TRANS M32 internal marker reporter
Summary of the method: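 Using transiently transfected HepG2 cells exposed to test chemicals for 24 h, reporter transcripts are converted to labelled cDNA fragments and quantified by capillary electrophoresis. DMSO defines the activity baseline.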

[5] = target: Nuclear receptor subfamily 4 group A member 2 (Homo sapiens) (UniProt P43354); test: ATG_NURR1_TRANS: Attagene TRANS-FACTORIAL HepG2 Assay for human Nuclear Receptor Related Protein 1 (NURR1) (AID 2282985; active = hit-call score of the fitted dose curve at least 0.9, where 1 is the maximum); conditions: HepG2 Attagene TRANS reporter, mRNA readout
Summary of the method: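 Cells: HepG2, transiently transfected. Exposure: 24 h. Detection: fluorescence of labelled RT-PCR products separated by capillary electrophoresis; upward fit versus DMSO.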

[6] = target: Transcriptional activator Myb (Homo sapiens) (UniProt P10242); test: ATG_Myb_CIS: Attagene CIS-FACTORIAL HepG2 Assay for human Myeloblastosis (Myb) Proto-Oncogene Transcription Factor (AID 2282986); conditions: HepG2 Attagene CIS-FACTORIAL Myb reporter transcription; actives raise or lower the signal
Summary of the method: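 After 24 h of compound dosing, total RNA from transfected HepG2 cells is reverse-transcribed and the reporter sequences amplified, labeled and separated by capillary electrophoresis. Values come from bidirectional fitting against DMSO.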

[7] = target: Nuclear respiratory factor 1 (Homo sapiens) (UniProt Q16656); test: ATG_NRF1_CIS: Attagene CIS-FACTORIAL HepG2 Assay for human Nuclear Respiratory Factor 1 (NRF1) Orphan Gene (AID 2282987); conditions: HepG2 NRF1 cis-element reporter, Attagene multiplex; actives raise or lower the signal
Summary of the method: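 Measured: fluorescent reporter-specific RT-PCR products from transfected HepG2 cells, separated by capillary electrophoresis. Exposure lasted 24 h. Analysis used bidirectional curve fitting with DMSO as negative control.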

[8] = ATG_NFI_CIS: Attagene CIS-FACTORIAL HepG2 Assay for human Nuclear Factor I (NFI) (AID 2282989); conditions: HepG2 cis-regulatory reporter, NFI response element transcription; actives raise or lower the signal
Summary of the method: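 HepG2 cells transiently transfected with cis-element-driven multiplexed reporter transcription units, dosed for 24 h. Reporter mRNA quantified by RT-PCR, fluorescent labelling, HpaI digestion and capillary electrophoresis; bidirectional fit versus DMSO baseline.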

[9] = target: Myc proto-oncogene protein (Homo sapiens) (UniProt P01106); test: ATG_Myc_CIS: Attagene CIS-FACTORIAL HepG2 Assay for human Myelocytomatosis (Myc) Proto-Oncogene Transcription Factor (AID 2282990); conditions: HepG2, Attagene cis-reporter transcription factor activity; actives raise or lower the signal
Summary of the method: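 HepG2, transient MRTU transfection (cis promoters, endogenous TFs); 24 h dosing; TriZol RNA → oligo(dT) RT → PCR → 6-FAM primer extension → HpaI cut → CE. Bidirectional fit vs DMSO.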

[10] = ATG_NF_kB_CIS: Attagene CIS-FACTORIAL HepG2 Assay for human Nuclear Factor Kappa B (NF-kB) (AID 2282991); conditions: HepG2 Attagene cis-factorial NF-kB reporter mRNA; actives raise or lower the signal
Summary of the method: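 Fluorescence of labelled RT-PCR products separated by capillary electrophoresis gives reporter mRNA levels from transfected HepG2 cells exposed 24 h; values are fitted in both directions relative to DMSO.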

[11] = ATG_NRF2_ARE_CIS: Attagene CIS-FACTORIAL HepG2 Assay for human Nuclear Factor Erythroid 2 Related Factor 2 (NFR2) response to Antioxidant Response Elements (ARE) (AID 2282992); conditions: HepG2 Attagene ARE/NRF2 reporter, transcription factor activity; actives raise or lower the signal
Summary of the method: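 Multiplexed reporter mRNA profiling in HepG2 after a 24 h chemical exposure. Curves fitted in both directions relative to DMSO negative control.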

[12] = target: Cellular tumor antigen p53 (Homo sapiens) (UniProt P04637); test: ATG_p53_CIS: Attagene CIS-FACTORIAL HepG2 Assay for human p53 Transcription Factor (AID 2282994); conditions: HepG2 p53 cis-element reporter, Attagene mRNA; actives raise or lower the signal
Summary of the method: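 Multiplexed reporter mRNA assay in human HepG2 liver cells; cis-regulated units report endogenous factor activity. Values come from bidirectional curve fitting against DMSO negative control after 24 h treatment.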

[13] = target: Bile acid receptor (Homo sapiens) (UniProt Q96RI1); test: ATG_FXR_TRANS: Attagene TRANS-FACTORIAL HepG2 Assay for Farnesoid X Receptor (FXR) (AID 2282979; active = hit-call score of the fitted dose curve at least 0.9, where 1 is the maximum;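 note: hits raise reporter mRNA above DMSO so AC50 marks FXR activation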); conditions: HepG2 Attagene TRANS FXR-GAL4 reporter transcription
Summary of the method: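 Chimeric FXR-GAL4 activity in transiently transfected human HepG2 liver cells is scored as induction of reporter mRNA after 24 h of dosing. Detection uses RT-PCR with fluorescent labelling and capillary electrophoresis, with DMSO serving as baseline.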

[14] = target: Hepatocyte nuclear factor 4-alpha (Homo sapiens) (UniProt P41235); test: ATG_HNF4a_TRANS: Attagene TRANS-FACTORIAL HepG2 Assay for human Hepatocyte Nuclear Factor 4 alpha (HNF4a) (AID 2282982; active = hit-call score of the fitted dose curve at least 0.9, where 1 is the maximum); conditions: HepG2 HNF4a transactivation reporter, mRNA readout
Summary of the method: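 Transfected HepG2 reporter cells are dosed for 24 h; reporter RNA is reverse-transcribed, amplified, fluorescently labelled and HpaI-digested before CE sizing. Positive-direction fit against DMSO.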

[15] = ATG_Oct_MLP_CIS: Attagene CIS-FACTORIAL HepG2 Assay for human Octamer-Binding Transcription Factor (Oct) (AID 2282993); conditions: HepG2 Attagene cis-factorial Oct reporter, mRNA; actives raise or lower the signal
Summary of the method: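 HepG2 cells transiently transfected with cis-promoter-driven multiplexed reporter transcription units, dosed for 24 h. Reporter mRNA quantified by RT-PCR, fluorescent labelling, HpaI digestion and capillary electrophoresis; bidirectional fits versus DMSO baseline.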

[16] = ATG_M_06_TRANS: Attagene TRANS-FACTORIAL HepG2 Assay for M06 Transcription Factor (Internal Marker) (AID 2282983; active = hit-call score of the fitted dose curve at least 0.9, where 1 is the maximum); conditions: HepG2 Attagene TRANS M06 internal marker reporter
Summary of the method: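 Measured by capillary electrophoresis of fluorescently labelled RT-PCR products, this endpoint reflects reporter mRNA in HepG2 cells harbouring exogenous NR-GAL4 reporter constructs after 24 h exposure, with DMSO as baseline.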

[17] = BSK_3C_TissueFactor: BioMAP Diversity Plus: 3C Assay for Tissue Factor Biomarker Activity (AID 2282997); conditions: BioMAP 3C HUVEC, tissue factor biomarker readout; actives raise or lower the signal
Summary of the method: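 Values derive from bidirectional curve fitting against DMSO of Tissue Factor ELISA signals, taken 24 h after dosing primary human umbilical vein endothelial cells.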

[18] = BSK_3C_uPAR: BioMAP Diversity Plus: 3C Assay for Urokinase-type plasminogen activator receptor (uPAR) Biomarker Activity (AID 2282998); conditions: BioMAP 3C HUVEC, uPAR biomarker ELISA; actives raise or lower the signal
Summary of the method: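 Human umbilical vein endothelial primary cells were exposed to test chemical for 24 h. Cell-surface uPAR was then quantified by ELISA, and responses were fitted bidirectionally against DMSO as negative control and baseline.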

Measured: outcome

Chain of Nuclear respiratory factor 1 (Homo sapiens) (Q16656 whole entry, looked up): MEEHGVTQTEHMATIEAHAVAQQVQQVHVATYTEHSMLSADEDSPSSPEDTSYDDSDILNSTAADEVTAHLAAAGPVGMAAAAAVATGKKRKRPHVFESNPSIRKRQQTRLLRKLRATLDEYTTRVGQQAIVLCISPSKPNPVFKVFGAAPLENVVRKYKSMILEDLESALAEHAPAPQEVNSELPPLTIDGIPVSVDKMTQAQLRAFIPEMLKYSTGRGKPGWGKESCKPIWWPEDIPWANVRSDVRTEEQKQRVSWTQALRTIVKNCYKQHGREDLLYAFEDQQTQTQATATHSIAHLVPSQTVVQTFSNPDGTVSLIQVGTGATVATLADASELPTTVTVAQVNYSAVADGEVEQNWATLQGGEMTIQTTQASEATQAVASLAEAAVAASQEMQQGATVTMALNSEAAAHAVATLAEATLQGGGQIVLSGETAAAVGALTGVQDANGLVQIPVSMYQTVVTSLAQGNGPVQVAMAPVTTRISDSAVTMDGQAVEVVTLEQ
Chain of Hepatocyte nuclear factor 4-alpha (Homo sapiens) (P41235 whole entry, looked up): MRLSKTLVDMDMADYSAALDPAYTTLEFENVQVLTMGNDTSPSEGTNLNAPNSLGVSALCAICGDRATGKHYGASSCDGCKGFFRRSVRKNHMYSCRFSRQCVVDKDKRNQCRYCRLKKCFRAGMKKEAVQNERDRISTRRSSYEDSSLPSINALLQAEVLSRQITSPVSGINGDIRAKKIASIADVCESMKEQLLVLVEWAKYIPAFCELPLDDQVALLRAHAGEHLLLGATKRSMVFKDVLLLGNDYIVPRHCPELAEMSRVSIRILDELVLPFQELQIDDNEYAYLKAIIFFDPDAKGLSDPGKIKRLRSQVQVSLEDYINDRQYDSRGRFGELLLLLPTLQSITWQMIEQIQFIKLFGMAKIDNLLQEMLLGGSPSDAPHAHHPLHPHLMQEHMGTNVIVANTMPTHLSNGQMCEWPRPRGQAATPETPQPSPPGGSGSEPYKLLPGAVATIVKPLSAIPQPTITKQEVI
Chain of Glucocorticoid receptor (Homo sapiens) (P04150 whole entry, looked up): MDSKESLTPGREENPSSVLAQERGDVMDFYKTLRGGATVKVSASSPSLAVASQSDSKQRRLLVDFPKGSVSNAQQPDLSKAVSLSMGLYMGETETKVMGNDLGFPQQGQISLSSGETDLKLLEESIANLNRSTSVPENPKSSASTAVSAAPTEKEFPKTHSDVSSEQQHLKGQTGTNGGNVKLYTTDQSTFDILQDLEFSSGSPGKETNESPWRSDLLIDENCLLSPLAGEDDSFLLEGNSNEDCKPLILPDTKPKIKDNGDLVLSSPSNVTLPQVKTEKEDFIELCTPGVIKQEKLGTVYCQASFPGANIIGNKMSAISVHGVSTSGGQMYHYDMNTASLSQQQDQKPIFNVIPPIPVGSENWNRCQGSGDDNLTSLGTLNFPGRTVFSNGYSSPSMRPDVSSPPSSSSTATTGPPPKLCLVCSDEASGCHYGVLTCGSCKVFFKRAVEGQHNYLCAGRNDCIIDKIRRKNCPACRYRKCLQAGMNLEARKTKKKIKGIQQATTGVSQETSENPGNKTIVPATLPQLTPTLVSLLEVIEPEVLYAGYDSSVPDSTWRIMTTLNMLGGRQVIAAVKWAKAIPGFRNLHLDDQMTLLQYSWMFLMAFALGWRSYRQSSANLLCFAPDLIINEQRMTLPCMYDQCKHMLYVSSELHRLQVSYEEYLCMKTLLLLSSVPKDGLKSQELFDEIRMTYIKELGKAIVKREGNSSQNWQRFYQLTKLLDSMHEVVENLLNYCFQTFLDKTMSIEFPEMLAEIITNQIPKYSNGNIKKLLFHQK
Chain of Transcriptional activator Myb (Homo sapiens) (P10242 whole entry, looked up): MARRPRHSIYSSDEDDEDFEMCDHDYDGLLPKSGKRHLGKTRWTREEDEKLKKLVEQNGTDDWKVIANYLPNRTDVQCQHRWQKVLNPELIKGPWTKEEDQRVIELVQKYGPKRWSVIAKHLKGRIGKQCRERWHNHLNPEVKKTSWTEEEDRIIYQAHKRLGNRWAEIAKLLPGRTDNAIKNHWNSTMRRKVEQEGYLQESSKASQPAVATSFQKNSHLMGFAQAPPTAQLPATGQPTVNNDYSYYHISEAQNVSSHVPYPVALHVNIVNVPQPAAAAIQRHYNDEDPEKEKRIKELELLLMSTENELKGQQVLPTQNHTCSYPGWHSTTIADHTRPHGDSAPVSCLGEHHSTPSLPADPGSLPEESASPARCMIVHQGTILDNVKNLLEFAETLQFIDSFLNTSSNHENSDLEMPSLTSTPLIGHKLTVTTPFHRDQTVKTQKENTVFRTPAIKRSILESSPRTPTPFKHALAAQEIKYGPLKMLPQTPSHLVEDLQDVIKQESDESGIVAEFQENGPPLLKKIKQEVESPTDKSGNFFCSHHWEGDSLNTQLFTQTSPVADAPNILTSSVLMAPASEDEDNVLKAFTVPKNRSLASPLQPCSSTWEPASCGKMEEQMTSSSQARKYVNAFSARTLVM
Chain of Myc proto-oncogene protein (Homo sapiens) (P01106 whole entry, looked up): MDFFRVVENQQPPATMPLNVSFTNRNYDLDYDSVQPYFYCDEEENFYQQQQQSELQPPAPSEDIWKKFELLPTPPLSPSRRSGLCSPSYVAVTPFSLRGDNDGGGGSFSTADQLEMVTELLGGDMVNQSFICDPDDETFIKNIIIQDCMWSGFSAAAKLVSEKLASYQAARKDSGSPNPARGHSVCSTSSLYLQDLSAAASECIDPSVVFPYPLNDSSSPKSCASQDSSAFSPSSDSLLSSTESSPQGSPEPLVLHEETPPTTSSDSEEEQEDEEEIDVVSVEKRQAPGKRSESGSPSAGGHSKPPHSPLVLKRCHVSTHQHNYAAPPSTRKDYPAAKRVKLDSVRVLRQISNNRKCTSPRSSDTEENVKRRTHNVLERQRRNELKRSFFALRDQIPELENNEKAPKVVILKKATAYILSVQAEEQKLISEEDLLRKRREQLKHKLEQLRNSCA
Chain of Nuclear receptor subfamily 4 group A member 2 (Homo sapiens) (P43354 whole entry, looked up): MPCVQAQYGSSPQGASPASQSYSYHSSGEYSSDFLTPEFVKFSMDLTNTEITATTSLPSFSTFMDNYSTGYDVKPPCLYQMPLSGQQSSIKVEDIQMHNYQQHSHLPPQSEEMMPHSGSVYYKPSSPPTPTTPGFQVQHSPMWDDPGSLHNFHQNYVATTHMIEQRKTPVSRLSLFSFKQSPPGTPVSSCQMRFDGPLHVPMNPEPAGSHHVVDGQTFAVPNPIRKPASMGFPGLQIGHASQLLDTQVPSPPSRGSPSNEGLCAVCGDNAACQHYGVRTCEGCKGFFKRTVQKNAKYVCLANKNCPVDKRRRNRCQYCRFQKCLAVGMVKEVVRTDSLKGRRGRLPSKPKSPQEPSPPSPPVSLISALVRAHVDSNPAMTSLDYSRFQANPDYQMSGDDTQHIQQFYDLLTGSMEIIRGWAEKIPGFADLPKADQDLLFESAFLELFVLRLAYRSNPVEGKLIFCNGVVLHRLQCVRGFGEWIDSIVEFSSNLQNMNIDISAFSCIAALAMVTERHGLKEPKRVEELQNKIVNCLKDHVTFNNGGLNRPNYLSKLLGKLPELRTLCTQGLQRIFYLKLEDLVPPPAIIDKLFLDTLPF
Chain of Cellular tumor antigen p53 (Homo sapiens) (P04637 whole entry, looked up): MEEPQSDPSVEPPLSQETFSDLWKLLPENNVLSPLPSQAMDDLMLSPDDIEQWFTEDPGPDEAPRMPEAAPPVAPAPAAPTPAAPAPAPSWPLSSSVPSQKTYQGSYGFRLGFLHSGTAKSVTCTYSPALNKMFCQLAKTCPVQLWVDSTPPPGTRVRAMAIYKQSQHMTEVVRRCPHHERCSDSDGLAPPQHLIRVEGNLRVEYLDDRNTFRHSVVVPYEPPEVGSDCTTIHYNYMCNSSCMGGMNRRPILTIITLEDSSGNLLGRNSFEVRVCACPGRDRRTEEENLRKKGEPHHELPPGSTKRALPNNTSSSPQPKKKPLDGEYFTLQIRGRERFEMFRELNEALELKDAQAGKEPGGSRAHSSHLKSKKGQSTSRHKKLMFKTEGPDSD
Chain of Oxysterols receptor LXR-beta (Homo sapiens) (P55055 whole entry, looked up, the tested form may be a part): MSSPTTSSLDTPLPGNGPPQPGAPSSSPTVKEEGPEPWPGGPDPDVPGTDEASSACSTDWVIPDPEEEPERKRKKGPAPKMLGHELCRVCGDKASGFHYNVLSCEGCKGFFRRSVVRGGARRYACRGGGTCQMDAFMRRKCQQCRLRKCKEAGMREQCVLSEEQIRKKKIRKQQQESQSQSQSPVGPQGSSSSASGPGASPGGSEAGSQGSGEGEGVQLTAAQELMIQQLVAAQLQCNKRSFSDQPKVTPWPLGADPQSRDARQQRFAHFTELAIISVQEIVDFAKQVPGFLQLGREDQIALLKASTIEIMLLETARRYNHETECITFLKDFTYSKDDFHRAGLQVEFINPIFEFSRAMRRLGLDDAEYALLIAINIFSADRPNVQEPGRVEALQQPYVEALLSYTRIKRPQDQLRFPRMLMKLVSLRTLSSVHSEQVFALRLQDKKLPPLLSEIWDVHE
Chain of Oxysterols receptor LXR-alpha (Homo sapiens) (Q13133 whole entry, looked up): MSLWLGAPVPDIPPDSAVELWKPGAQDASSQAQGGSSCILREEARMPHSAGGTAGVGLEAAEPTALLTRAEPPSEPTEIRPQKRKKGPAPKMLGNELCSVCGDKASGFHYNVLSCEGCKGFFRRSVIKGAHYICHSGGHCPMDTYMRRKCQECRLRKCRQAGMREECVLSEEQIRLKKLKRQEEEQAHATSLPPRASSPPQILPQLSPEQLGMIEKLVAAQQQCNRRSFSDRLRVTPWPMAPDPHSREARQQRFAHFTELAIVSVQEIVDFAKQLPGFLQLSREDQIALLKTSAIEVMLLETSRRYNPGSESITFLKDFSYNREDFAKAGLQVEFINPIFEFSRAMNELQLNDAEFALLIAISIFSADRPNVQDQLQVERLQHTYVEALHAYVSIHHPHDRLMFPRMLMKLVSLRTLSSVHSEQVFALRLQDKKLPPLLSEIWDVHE

CCCCCCCCCCCC(=O)OCC
inactive: [1] | [2] | [3] | [4] | [5] | [6] | [7] | [8] | [9] | [10] | [11] | [12]

Nc1ncnc2nc[nH]c12
inactive: [1] | [13] | [14] | [6] | [8] | [9] | [11] | [15] | [12]

CCOC(=O)CC(=O)c1ccccc1
inactive: [1] | [3] | [6] | [7] | [8] | [9] | [10] | [11] | [15]

CCCCOCCOC(=O)COc1ccc(Cl)cc1Cl
inactive: [1] | [14] | [16] | [4] | [5] | [6] | [7] | [8] | [9] | [10] | [15] | [12]

Cc1c(C(=O)c2c[nH]n(C)c2=O)ccc(S(C)(=O)=O)c1C1=NOCC1
inactive: [1] | [3] | [14] | [16] | [6] | [7] | [8] | [9] | [10] | [11] | [15] | [12]

CCCCCCC=O
inactive: [1] | [3] | [4] | [5] | [6] | [7] | [8] | [9] | [10] | [11] | [15] | [12] | [17] | [18]

CC(C)(C)N
inactive: [1] | [3] | [14] | [5] | [6] | [7] | [8] | [9] | [10] | [11] | [15] | [12]

CC(=O)OCc1ccccc1
inactive: [1] | [3] | [14] | [16] | [6] | [7] | [8] | [9] | [10] | [11] | [15]

O=C1c2ccccc2C(=O)c2cc(S(=O)(=O)O)ccc21
inactive: [1] | [2] | [3] | [4] | [6] | [7] | [8] | [9] | [10] | [15]

Cc1cccc(C(C)(C)C)c1O
inactive: [1] | [2] | [14] | [4] | [6] | [7] | [8] | [9] | [11] | [12]

CC(C)CO
inactive: [1] | [3] | [14] | [16] | [6] | [7] | [8] | [9] | [10] | [11] | [15]
